{"source": "PubChem BioAssay AID743445", "about": "(Broad Institute, 2014)", "note": "The whole screen tested about 310,000 compounds, of which about 1,700 (0.55%) were called active. Only a selection was taken, and actives are over-represented in it overall. Unmarked numbers belong to inactive results. Cut-off read from the data, not from the text of the source: active = inhibition above about 50%; inactive = the rest."}
{"target": "Histone-lysine N-methyltransferase NSD2 (Homo sapiens) (UniProt O96028)", "sequence (O96028 whole entry, looked up)": "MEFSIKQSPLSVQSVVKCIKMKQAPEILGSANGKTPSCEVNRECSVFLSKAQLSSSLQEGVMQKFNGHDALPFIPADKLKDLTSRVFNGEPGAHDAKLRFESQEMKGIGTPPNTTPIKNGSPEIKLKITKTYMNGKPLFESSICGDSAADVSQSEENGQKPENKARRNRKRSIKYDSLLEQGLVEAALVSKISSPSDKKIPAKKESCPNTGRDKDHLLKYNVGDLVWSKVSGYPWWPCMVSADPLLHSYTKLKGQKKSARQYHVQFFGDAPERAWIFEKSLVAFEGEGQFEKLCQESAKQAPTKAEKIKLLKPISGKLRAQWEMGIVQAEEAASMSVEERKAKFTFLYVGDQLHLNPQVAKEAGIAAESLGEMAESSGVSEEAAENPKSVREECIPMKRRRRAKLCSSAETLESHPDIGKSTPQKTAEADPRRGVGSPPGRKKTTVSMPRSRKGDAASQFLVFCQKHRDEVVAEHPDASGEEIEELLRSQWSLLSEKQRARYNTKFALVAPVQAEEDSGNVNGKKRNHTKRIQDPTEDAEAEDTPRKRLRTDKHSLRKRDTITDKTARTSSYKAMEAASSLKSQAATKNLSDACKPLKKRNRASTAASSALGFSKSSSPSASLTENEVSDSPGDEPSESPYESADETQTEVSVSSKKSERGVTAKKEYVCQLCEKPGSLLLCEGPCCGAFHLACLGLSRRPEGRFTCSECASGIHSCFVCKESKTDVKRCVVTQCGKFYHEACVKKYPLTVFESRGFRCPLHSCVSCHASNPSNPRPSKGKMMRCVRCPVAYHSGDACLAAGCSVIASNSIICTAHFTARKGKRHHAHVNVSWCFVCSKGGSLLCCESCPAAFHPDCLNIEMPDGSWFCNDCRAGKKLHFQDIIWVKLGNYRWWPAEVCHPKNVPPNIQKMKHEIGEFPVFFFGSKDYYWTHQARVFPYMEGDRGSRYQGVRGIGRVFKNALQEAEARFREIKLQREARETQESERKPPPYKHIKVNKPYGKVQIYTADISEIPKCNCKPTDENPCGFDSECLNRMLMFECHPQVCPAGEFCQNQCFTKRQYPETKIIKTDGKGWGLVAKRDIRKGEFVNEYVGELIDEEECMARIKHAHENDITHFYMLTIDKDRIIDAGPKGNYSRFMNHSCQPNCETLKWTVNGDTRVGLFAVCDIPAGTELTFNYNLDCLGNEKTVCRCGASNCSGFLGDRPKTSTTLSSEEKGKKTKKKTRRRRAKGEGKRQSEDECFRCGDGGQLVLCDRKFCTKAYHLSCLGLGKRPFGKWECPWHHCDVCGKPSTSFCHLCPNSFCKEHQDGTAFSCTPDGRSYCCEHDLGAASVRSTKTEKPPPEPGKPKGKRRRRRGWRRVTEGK", "assay": "blockers of NSD2 lysine methylation activity – biochemical, AlphaScreen, single concentration, set 2, primary screen (AID 743445)", "details": "NSD2 peptide methylation, 120 min, at 12.5 µM, stronger effect = higher value"}
{"smiles": "O=C(NCCCn1ccnc1)C1CCCN(S(=O)(=O)c2cc(Cl)ccc2Cl)C1", "note": "(stereo not drawn)", "inhibition": "-2.69%"}
{"smiles": "COc1ccc(S(=O)(=O)N2CCCC(C(=O)NCCCn3ccnc3)C2)cc1OC", "note": "(stereo not drawn)", "inhibition": "57.8% (active)"}
{"smiles": "O=C1C=CC(=O)N1c1ccc(N2CCCCC2)cc1", "inhibition": "51.2% (active)"}
{"smiles": "O=C(CN1CCCc2ccccc21)NCc1ccc(F)cc1", "inhibition": "0.199%"}
{"smiles": "COc1ccc(-n2c(COc3ccc(C)cc3)nnc2SCC(=O)Nc2ccc(Oc3ccccc3)cc2)cc1", "inhibition": "0.031%"}
{"smiles": "Nn1c(SCC(=O)N2c3ccccc3Sc3ccccc32)nnc1-c1n[nH]c2c1CCC2", "inhibition": "14.3%"}
{"smiles": "COc1ccc(-c2cc(-c3nnc(SCc4ccc([N+](=O)[O-])cc4)n3N)[nH]n2)cc1", "inhibition": "-2.18%"}
{"smiles": "CC(=O)N1CCCN(C2=Nc3ccccc3Sc3ccccc32)CC1", "inhibition": "0.906%"}
{"smiles": "O=C(Nc1ccccc1)N1CCN(Cc2nc3ccccc3c(=O)[nH]2)CC1", "inhibition": "-3.56%"}
{"smiles": "O=C(NCc1ccccc1)[C@@H]1CCCN1C(=O)[C@@H](NS(=O)(=O)c1ccc(F)cc1F)C1CCCCC1", "inhibition": "-1.37%"}
{"smiles": "Cc1occc1-c1nnc(SCC(=O)NC2CCCCC2)o1", "inhibition": "0.775%"}
{"smiles": "COc1cccc(-c2cc3nc(NCc4ccccc4OC)n(C)c(=O)c3s2)c1", "inhibition": "-2.63%"}
{"smiles": "O=C(NCc1cccs1)C1CCN(S(=O)(=O)c2ccccc2[N+](=O)[O-])CC1", "inhibition": "-1.94%"}
{"smiles": "COC(=O)c1cc(S(=O)(=O)N2CCN(c3ccccc3C)CC2)cn1C", "inhibition": "7.47%"}
{"smiles": "CCN1CCN(C(=O)C2CCCN(S(=O)(=O)c3ccc(OC)c(OC)c3)C2)CC1", "note": "(stereo not drawn)", "inhibition": "-0.758%"}
{"smiles": "CCNC(=O)C1(C)CCN(C(=O)c2ccccc2)C1", "note": "(stereo not drawn)", "inhibition": "-2.2%"}
{"smiles": "COc1ccccc1/C=C1\\SC(=O)N(CCC(=O)N(C)C2CCS(=O)(=O)C2)C1=O", "note": "(stereo not drawn)", "inhibition": "2.59%"}
{"smiles": "Cc1cc(C)cc(-c2nnc(SCC(=O)NC3CC3)o2)c1", "inhibition": "0.103%"}
{"smiles": "COc1ccc(S(=O)(=O)NC(C)C)cc1C(=O)NC1CCCCC1", "inhibition": "0.027%"}
{"smiles": "O=[N+]([O-])c1ccccc1NCc1ccc(Cl)cc1", "inhibition": "7.1%"}
{"smiles": "COC(=O)c1c(-c2cccs2)csc1NC(=O)CSc1ncnc2sc(C)c(C)c12", "inhibition": "-3.04%"}
{"smiles": "Cc1cc(C)cc(N(CC(=O)NCCSCc2ccco2)S(C)(=O)=O)c1", "inhibition": "7.95%"}
{"smiles": "CC(C)Nc1nc(NCCOc2ccccc2Cl)c2sccc2n1", "inhibition": "2.58%"}
{"smiles": "CC1CCN(c2ccc(C(=O)O)cc2NS(=O)(=O)c2ccc(Br)s2)CC1", "inhibition": "1.4%"}
{"smiles": "COc1ccccc1C(=O)CSc1nnc(-c2ccccn2)n1-c1ccccc1", "inhibition": "-4.28%"}
{"smiles": "COc1cc(C(C)=O)ccc1OC(C)C(=O)Nc1ccc(S(=O)(=O)N2CCCC2)cc1", "note": "(stereo not drawn)", "inhibition": "-0.04%"}
{"smiles": "Oc1c(C=Nc2cccc3nsnc23)ccc2ccccc12", "inhibition": "109% (active)"}
{"smiles": "O=C(NCc1cccnc1)c1cc(C2CCCN(C(=O)CCCc3ccccc3)C2)on1", "note": "(stereo not drawn)", "inhibition": "-1.28%"}
{"smiles": "O=C(CSc1nnc(-c2ccccc2O)o1)NC1CCCCC1", "inhibition": "55.7% (active)"}
{"smiles": "CCOc1ccc(C(c2c(C)[nH][nH]c2=O)c2c(C)[nH][nH]c2=O)cc1OCC", "inhibition": "10.6%"}
{"smiles": "Cc1cccc(NC(=O)CSCC(=O)Nc2nnc(C3CC3)s2)c1", "inhibition": "1.4%"}
{"smiles": "Cc1ccc(S(=O)(=O)N(C)C)cc1NC(=O)COC(=O)/C=C/c1cccs1", "inhibition": "0.889%"}
{"smiles": "Cc1nc2c(OCc3cccc(Cl)c3)cccn2c1N(C)CC1CC1", "inhibition": "1.55%"}
{"smiles": "O=C(CCS(=O)(=O)c1ccccc1)Nc1ccc(Cl)c(Cl)c1", "inhibition": "-0.439%"}
{"smiles": "CC1(C(=O)Nc2cccc(Oc3ccccc3)c2)CCN1Cc1ccccc1Cl", "note": "(stereo not drawn)", "inhibition": "-0.732%"}
{"smiles": "O=C(NCc1ccco1)C1CCCN(S(=O)(=O)c2ccc(Cl)s2)C1", "note": "(stereo not drawn)", "inhibition": "1.68%"}
{"smiles": "Cc1cccc(OCCC(=O)Nc2ccccc2C(N)=O)c1", "inhibition": "93.5% (active)"}
{"smiles": "O=C(CSc1nnc(-c2ccccn2)n1-c1ccc(Cl)cc1)Nc1ccccc1-c1ccccc1", "inhibition": "-2.53%"}
{"smiles": "O=C(CN1C(=O)c2ccc([N+](=O)[O-])cc2C1=O)Nc1nnc(C2CC2)s1", "inhibition": "57.6% (active)"}
{"smiles": "O=C(C1CCN(S(=O)(=O)c2ccccc2)CC1)N1CCN(C2CCCCC2)CC1", "inhibition": "0.491%"}
{"smiles": "S=C(NCc1ccc2c(c1)OCO2)NCc1ccco1", "inhibition": "4.85%"}
{"smiles": "O=c1[nH]c(CN2CCOCC2)nc2scc(-c3ccccc3)c12", "inhibition": "-2.17%"}
{"smiles": "O=C(NC1CCCCC1)c1ccc(-c2ccc(Cl)cc2)o1", "inhibition": "-1.75%"}
{"smiles": "CC(=O)N(C1=C(Cl)C(=O)c2ccccc2C1=O)c1ccc(C(=O)O)cc1", "inhibition": "142% (active)"}
{"smiles": "C=CCNC(=O)CCCOc1cccc(C)c1", "inhibition": "-2.74%"}
{"smiles": "CC1(C(=O)Nc2cccc3c2CCCC3)CCN1C(=O)CCc1ccc(Cl)cc1Cl", "note": "(stereo not drawn)", "inhibition": "-2.57%"}
{"smiles": "Cc1ccc(-c2nnc(SCC(=O)Nc3ccc(Oc4ccccc4)cc3)n2Cc2ccco2)cc1", "inhibition": "0.417%"}
{"smiles": "C/C(=N\\O)C1(C)N(O)C(C)(C)C(c2ccc(Br)cc2)=[N+]1[O-]", "note": "(stereo not drawn)", "inhibition": "-1.39%"}
{"smiles": "CN(C)S(=O)(=O)c1cccc(NC(=O)COC(=O)/C=C/c2cccs2)c1", "inhibition": "-17%"}
{"smiles": "O=C(CSc1nc2ccccc2n1Cc1ccccc1Cl)N/N=C\\c1c[nH]c2ccccc12", "inhibition": "3%"}
{"smiles": "O=C(NNC(=O)c1ccc(Cl)nc1)c1ccc(Br)cc1", "inhibition": "98.9% (active)"}
{"smiles": "Nn1c(SCC(=O)Nc2ccc(S(N)(=O)=O)cc2)nnc1-c1n[nH]c2c1CCC2", "inhibition": "-3.92%"}
{"smiles": "CN(C)CCNC(=O)c1ccc(-c2cn3c(-c4ccc(Oc5ccccc5)cc4)cnc3cn2)cc1", "inhibition": "1.51%"}
{"smiles": "C=CCn1c(=NC(=O)c2ccc(S(=O)(=O)N3CCCC3)cc2)sc2cc(NC(C)=O)ccc21", "inhibition": "96.1% (active)"}
{"smiles": "COc1ccc(-n2c(COc3ccccc3)nnc2SCC(=O)Nc2ccc3c(c2)OCO3)cc1", "inhibition": "-0.703%"}
{"smiles": "Cc1ccc(S(=O)(=O)/N=C2\\C=C(NS(=O)(=O)c3ccc(C)cc3)C(=O)c3ccccc32)cc1", "inhibition": "186% (active)"}
{"smiles": "Nc1[nH][nH]c(=O)c1N=Nc1ccc2c(c1)OCO2", "inhibition": "4.47%"}
{"smiles": "CCC1=[N+]([O-])C(C)(/C(C)=N\\O)N(O)C1(C)C", "note": "(stereo not drawn)", "inhibition": "96.5% (active)"}
